PLAP activator – human PLAP activation. P05187. purified PLAP enzyme, luminescent substrate read-out; stronger effect = higher value. activation fold at 20 µM. 1.2% of 96,000 active. AID 696; in the data active = activation fold above about 2
D1 allo mod – allosteric modulators of human D1 dopamine receptor | P21728 | HEK293 D1, CRE-luciferase, dopamine EC30 potentiation; actives deviate in either direction | B-score at 10 µM | 5.9% of 58,000 active | AID 641;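 active = luminescence count or its row- and column-corrected plate score outside the 99.7% band of the plate's sample wells, on either side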
Cav3 T inh – blocks human Cav3.2 T-type calcium channel | O95180 | Cav3.2-expressing cells, Fluo-4 calcium fluorescence FDSS; stronger effect = lower value | B-score at 10 µM | 4% of 100,000 active | AID 449739;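 active = single-dose well whose peak fluorescence ratio is a statistical outlier from its plate by either plate-standardised score or position-corrected B-score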
PostGolgi ctrl – yeast control strain growth, post-Golgi counter-screen; efflux-deficient yeast background strain, growth absorbance A615, 16 h; inhibition, % at 10 µM; 5% of 98,000 active; AID 738
PostGolgi yeast – growth inhibition of a yeast mutant, post-Golgi transport screen; post-Golgi transport phenotypic cell assay; inhibition, % at 10 µM; 0.9% of 98,000 active; AID 739;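 note: yeast cells grown in 1536-well plates; yeast grown about 18 h at 30C before absorbance read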
DAT uptake mod – human DAT dopamine uptake with cocaine, either direction; Q01959; LLC-PK1 hDAT cells, [14C]-dopamine uptake with cocaine IC80; actives deviate in either direction; B-score at 10 µM; 1.3% of 110,000 active; AID 449768;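 active = Z score or B-score, a plate-position-corrected score, falls beyond the plate's 99.7% confidence bounds, in either direction; inactive = both scores lie inside the 99.7% bounds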
Target sequence (Q01959 whole entry, looked up): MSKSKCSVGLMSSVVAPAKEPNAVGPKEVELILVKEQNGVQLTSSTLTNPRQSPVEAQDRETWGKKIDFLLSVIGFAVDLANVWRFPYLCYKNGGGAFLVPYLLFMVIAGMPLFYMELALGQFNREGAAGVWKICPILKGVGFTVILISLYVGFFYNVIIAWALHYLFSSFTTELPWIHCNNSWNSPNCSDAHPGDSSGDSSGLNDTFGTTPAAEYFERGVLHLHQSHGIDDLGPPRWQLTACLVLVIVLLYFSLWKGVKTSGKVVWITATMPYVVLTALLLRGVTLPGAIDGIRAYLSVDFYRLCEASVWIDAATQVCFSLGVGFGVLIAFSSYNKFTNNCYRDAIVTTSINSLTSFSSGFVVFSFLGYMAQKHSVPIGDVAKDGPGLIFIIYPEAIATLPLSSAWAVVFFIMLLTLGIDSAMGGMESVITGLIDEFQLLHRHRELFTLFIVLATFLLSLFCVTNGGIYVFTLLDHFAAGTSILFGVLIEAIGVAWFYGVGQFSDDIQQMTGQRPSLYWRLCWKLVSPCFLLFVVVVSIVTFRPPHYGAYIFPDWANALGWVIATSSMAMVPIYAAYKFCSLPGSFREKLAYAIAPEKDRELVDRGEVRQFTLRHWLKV
Large screens that a line does not name were inactive. Hits are enriched below; roughly 12% of the tested compounds scored in any of these assays. Cut-off read from the data, not from the text of the source, unless noted: active = inhibition above about 30%; inactive = the rest.

CCC(C(=O)NCc1ccco1)N(C(=O)CNS(=O)(=O)c1ccccc1)C1CCCCC1 (stereo not drawn)	DAT uptake mod 4.49 (no result: D1 allo mod)
Cc1cc2nc(C3CCN(Cc4nnnn4Cc4ccccc4)CC3)[nH]c2cc1C	PLAP activator 2.4 (no result: D1 allo mod)
CC(=O)N(Cc1cc2ccc(C)c(C)c2n2nnnc12)C1CCCC1	none (no result: Cav3 T inh, PostGolgi ctrl, PostGolgi yeast, DAT uptake mod)
Cn1ccnc1SCC(=O)Nc1cc(C(F)(F)F)ccc1N1CCOCC1	none (no result: D1 allo mod)
O=S(=O)(NC1CCCCC1)c1ccc(Br)cc1	PostGolgi ctrl 32.0
O=C(CCCc1c[nH]c2ccccc12)NCc1ccc2c(c1)OCO2	Cav3 T inh -10 (no result: D1 allo mod)
NC(=O)NOCc1ncc(C(F)(F)F)cc1Cl	none (no result: D1 allo mod)
COC(=O)c1ccc(NC(=O)CSc2nnc(CNc3ccc(F)cc3)n2C)cc1	none
Cc1cc(NC(c2cccnc2)c2ccc3cccnc3c2O)no1 (stereo not drawn)	PLAP activator 2.4
CN(C)S(=O)(=O)c1ccc(/C(O)=C2/C(=O)C(=O)N(CCN3CCCCC3)C2c2cccnc2)cc1 (stereo not drawn)	none (no result: PLAP activator, Cav3 T inh, PostGolgi ctrl, PostGolgi yeast, DAT uptake mod)
Cc1c2cnn(-c3ccccc3)c(=O)c2c(C)n1CCCC(=O)N1CCN(c2ncccn2)CC1	Cav3 T inh 5.5
CC(C)c1cc(Br)ccc1OCCCN1C(=O)NC(C)(C)C1=O	PostGolgi ctrl 38 (no result: D1 allo mod)
Cc1ccc(-c2noc(CCC(=O)NCc3ccc4c(c3)OCO4)n2)cc1	DAT uptake mod 1.2
O=C(Cc1ccccc1)NCC(=O)N1CCCCCC1	none (no result: D1 allo mod)
Cc1cc(C)c(S(=O)(=O)Nc2ccc(OCC(=O)O)cc2)c(C)c1	PostGolgi ctrl 41 (no result: D1 allo mod)
COc1ccc(Cc2nnc(SCC(=O)NCC3CCCO3)o2)cc1 (stereo not drawn)	none
Cc1c(NC(=O)c2ccccc2)c(=O)n(-c2ccccc2)n1C	none (no result: PLAP activator, D1 allo mod, PostGolgi ctrl, PostGolgi yeast)
CCCCN(C(=O)CSc1nnc(Nc2ccc(C)c(C)c2)s1)c1c(N)n(Cc2ccccc2)c(=O)[nH]c1=O	Cav3 T inh -5.3, PostGolgi ctrl 37 (no result: D1 allo mod)
CC(C)NC(=O)COC(=O)c1ccc(Oc2ccccc2)cc1	none (no result: D1 allo mod)
N#C/C(=C\Nc1ccc2c(c1)OCCO2)c1nc2ccccc2[nH]1	none
COc1cccc(/C=N/NC(=O)c2ccccc2N(Cc2ccccc2)S(=O)(=O)c2ccccc2)c1OC	none (no result: D1 allo mod, Cav3 T inh, DAT uptake mod)
O=C(NCc1ccc2c(c1)OCO2)c1cc(-c2ccccc2)on1	Cav3 T inh -4.6
CCc1cc(=O)oc2cc(OC(C)C(=O)O)c(Cl)cc12 (stereo not drawn)	D1 allo mod -4.18
Clc1ccc(-c2noc(CN3CCCC3)n2)cc1	PostGolgi ctrl 37
CC(C)NS(=O)(=O)c1ccc(CCC(=O)Nc2ccc3c(c2)OCO3)cc1	none (no result: D1 allo mod)
COCc1cc(C)nc(N2CCN(c3ccccc3)CC2)c1C#N	Cav3 T inh -4.47 (no result: PostGolgi ctrl, PostGolgi yeast)
Cc1ccc(S(=O)(=O)NCCC(=O)NC2CCCC2)cc1	none (no result: Cav3 T inh, DAT uptake mod)
O=C(CCC1CCCCC1)Nc1ncn[nH]1	PLAP activator 2
CC(Sc1nnc(-c2cccs2)n1-c1ccccc1)C(=O)NCc1ccc2c(c1)OCO2 (stereo not drawn)	none (no result: D1 allo mod)
COC(=O)c1cccc(S(=O)(=O)N2CCN(c3nc4ccccc4s3)CC2)c1	D1 allo mod -2.8
Cc1ccc(NC(=O)c2cccc(Cl)c2)nc1	none
CCc1c(C)nc2cc(-c3cc(OC)cc(OC)c3)nn2c1N1CCN(CCN2CCOCC2)CC1	none (no result: PLAP activator, D1 allo mod, PostGolgi ctrl, PostGolgi yeast)
Cc1cc(NC(=O)c2cc3nc(C4CC4)cc(C(F)(F)F)n3n2)no1	PostGolgi ctrl 31
COc1ccccc1-c1cc(-c2cc(Cl)ccc2O)n[nH]1	none (no result: D1 allo mod, Cav3 T inh)
Cc1ccc(S(=O)(=O)c2cc3c(=O)n4ccccc4nc3n(CC3CCCO3)c2=N)cc1C (stereo not drawn)	D1 allo mod 10 (no result: PLAP activator, Cav3 T inh, PostGolgi ctrl, PostGolgi yeast, DAT uptake mod)
Cc1cccc(NS(=O)(=O)c2cccc3nsnc23)c1	none (no result: D1 allo mod)
Cc1sc2ncnc(SCC(=O)N3CCC(c4noc5ccc(F)cc45)CC3)c2c1C	PostGolgi ctrl 91, PostGolgi yeast 83 (no result: D1 allo mod, Cav3 T inh, DAT uptake mod)
CCCCc1nc(NCC2CCCO2)c(C#N)c2c1COC(C)(C)C2 (stereo not drawn)	PostGolgi ctrl 96 (no result: PLAP activator, D1 allo mod)
O=C(Nc1ccc(N2CCN(C(=O)c3ccco3)CC2)c(Cl)c1)c1cc2ccccc2o1	none (no result: Cav3 T inh, DAT uptake mod)
COc1ccc(Cl)c(Cn2c(NCCCO)nc3c2c(=O)n(C)c(=O)n3C)c1	none
O=C(c1cccs1)N1CCn2c1nc1ccccc12	none
CCc1nnc(NC(=O)CSc2nc3cccnc3n2Cc2ccccc2)s1	none (no result: PLAP activator, D1 allo mod, PostGolgi ctrl, PostGolgi yeast)
CCN(CC)C(=O)COc1ccc2oc(C)c(C(=O)OC(C)C)c2c1	PLAP activator 2.6
COc1cccc(NC(=S)NNC(=O)c2c([N+](=O)[O-])c(C)nn2C)c1	PLAP activator 2.1 (no result: D1 allo mod)
CCCCCSc1nc2c(c(=O)[nH]c(=O)n2C)n1CC	D1 allo mod 8.99 (no result: PLAP activator, PostGolgi ctrl, PostGolgi yeast)
COc1ccc2[nH]c(C)c(C(=O)CN3CCOCC3)c2c1	DAT uptake mod -3 (no result: D1 allo mod, Cav3 T inh)
COc1cc2c(cc1OC)CN(C(=O)c1ccccc1C(=O)O)CC2	none
CC(C)(C)CC(=O)N1CCC(c2nc3c(nnn3Cc3c(F)cccc3Cl)c(=O)[nH]2)CC1	none
Cc1cccc(N2C(=O)CN=C2Nc2nc(C)cc(C)n2)c1	PLAP activator 2.6 (no result: D1 allo mod)
C=C(CO)C1Cc2cc(C(C)=O)ccc2O1 (stereo not drawn)	none (no result: PLAP activator, D1 allo mod, PostGolgi ctrl, PostGolgi yeast)
COC(=O)c1cccc(S(=O)(=O)N2CCCCC2)c1	none
CCCCCCn1c(=O)c(-c2ccccc2)c(O)c2ccccc21	Cav3 T inh -7.1, PostGolgi ctrl 38 (no result: D1 allo mod)
NC(=O)c1cc(N)ccc1N1CCCC1	PostGolgi ctrl 32
O=C1/C(=C/c2ccccc2)CCCc2ccccc21	none (no result: D1 allo mod)
Cc1ccc2[nH]c3c(N4CCc5ccccc5C4)ncnc3c2c1	PostGolgi ctrl 43 (no result: D1 allo mod)
Cc1cccc(NC(=O)C2CC(O)CN2C(=O)OCc2ccccc2)c1 (stereo not drawn)	D1 allo mod -3.9
N#CC1=C(S)N=C(N)C(c2nc(-c3ccccc3)cs2)C12CCCCC2 (stereo not drawn)	PLAP activator 2.2 (no result: D1 allo mod, Cav3 T inh, DAT uptake mod)
Cc1cc(NC(=O)c2ccc(S(=O)(=O)N3CCCC3)cc2)nc2c1c(=O)oc1ccccc12	none (no result: PLAP activator, Cav3 T inh)
Cc1nc(CCNC(=O)c2cccs2)cs1	none (no result: PLAP activator, PostGolgi ctrl, PostGolgi yeast)
Cc1nc(N2CCN(Cc3ccccc3)CC2)c(C#N)c2c1COC(C)(C)C2	none (no result: PLAP activator, D1 allo mod, PostGolgi ctrl, PostGolgi yeast)
CCc1cc2c(=O)n(CC)c(SC(C)C(=O)Nc3c(C)n(C)n(-c4ccccc4)c3=O)nc2s1 (stereo not drawn)	none (no result: D1 allo mod)
Nc1n[nH]c(-c2ccccc2)n1	none (no result: D1 allo mod)
COc1cc(N2CCCC2)c(OC)cc1/C=C(/C#N)c1ccc(F)cc1	none (no result: PLAP activator, D1 allo mod, PostGolgi ctrl, PostGolgi yeast)
CCCCOc1ccc(Br)cc1/C(C)=N/NC1=NCCN1	Cav3 T inh -6.67 (no result: PLAP activator, D1 allo mod, PostGolgi ctrl, PostGolgi yeast)
COc1ccc(NS(=O)(=O)c2ccc(NS(=O)(=O)c3ccc(SC)cc3)cc2)c(OC)c1	Cav3 T inh -4.9 (no result: D1 allo mod)
COc1cc(-c2nnc3sc(Cc4ccc(Cl)cc4)nn23)cc(OC)c1OC	none (no result: PLAP activator, Cav3 T inh, PostGolgi ctrl, PostGolgi yeast, DAT uptake mod)
C=CCn1c(SCc2nc3ccccc3[nH]2)nnc1-c1ccccn1	PLAP activator 2
CCCOC(=O)CSc1nc(N)c(C#N)c(-c2ccco2)c1C#N	none (no result: PLAP activator, D1 allo mod, PostGolgi ctrl, PostGolgi yeast)
